In PubChem BioAssay AID2313 (Broad Institute, 2010):
Hit rate of the full screen: of about 22,000 compounds, about 460 (2.1%) were called active. Roughly 2% stayed inconclusive and do not appear here.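 The calls were made as follows: active = mean inhibition across valid replicates above about 65% (limit read from the data); inconclusive = mean under the limit, yet half or more replicates past it; inactive = the rest.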 For the sample, actives were picked, then their nearest neighbours and some compounds at random.

experiment: Hedgehog pathway signaling inhibitors, primary screen, luminescence, Shh-LIGHT2 cells, Gli-luciferase (AID 2313); conditions: Shh-LIGHT2 Gli-luciferase reporter, 30 h; hits give high values;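 also: pathway switched on by Shh-conditioned medium diluted 1 in 25 in low serum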

SMILES | inhibition
O=C(Oc1cccc(C(F)(F)F)c1)c1cc2ccc3ccccc3c2s1 | -31.9% (inactive)
COc1ccc(NC(=O)Nc2cccc3c2O[C@@H](CN(C)S(=O)(=O)c2ccc(C)cc2)[C@H](C)CN([C@@H](C)CO)C3=O)cc1 | 26% (inactive)
C[C@@H]1CN([C@H](C)CO)C(=O)Cc2cc(NS(C)(=O)=O)ccc2O[C@H]1CN(C)S(=O)(=O)c1ccccc1 | -3.98% (inactive)
C[C@@H]1CCCCO[C@H](CN(C)S(=O)(=O)c2ccc(Cl)cc2)[C@@H](C)CN([C@H](C)CO)C(=O)c2cc(NC(=O)Nc3ccc4c(c3)OCO4)ccc2O1 | -3.15% (inactive)
Cc1cccc(NC(=O)c2ccc(C)c(S(=O)(=O)N3CCCC3)c2)c1 | -48.9% (inactive)
Cc1ccc(S(=O)(=O)N(C)C[C@H]2Oc3c(NS(=O)(=O)c4ccc(Cl)cc4)cccc3C(=O)N([C@H](C)CO)C[C@@H]2C)cc1 | -17.4% (inactive)
Cc1noc(C)c1NC(=O)Nc1cccc2c1O[C@@H](CN(C)C(=O)Nc1ccc(C(F)(F)F)cc1)[C@@H](C)CN([C@@H](C)CO)C2=O | 1.09% (inactive)
COc1ccc(CN2C(=O)CC(Cc3ccc(C)cc3)C2=O)cc1OC (centres undefined) | 4.43% (inactive)
COc1ccc(S(=O)(=O)Nc2cccc3c2O[C@@H](CN(C)C(=O)Nc2ccccc2)[C@@H](C)CN([C@H](C)CO)C3=O)cc1 | 2.98% (inactive)
Cc1ccc(C(=O)c2coc3ccc(O)c(CN(C)C)c23)cc1 | 38.9% (inactive)
CC(C)NC(=O)N(C)C[C@H]1Oc2c(NS(=O)(=O)c3ccc(Cl)cc3)cccc2C(=O)N([C@@H](C)CO)C[C@H]1C | 3.77% (inactive)
Cc1ccc(S(=O)(=O)Nc2ccc3c(c2)C(=O)N([C@H](C)CO)C[C@H](C)[C@@H](CN(C)S(=O)(=O)c2cccs2)O3)cc1 | -5.89% (inactive)
C[C@@H]1CN([C@H](C)CO)C(=O)c2cccc(N(C)C)c2O[C@H]1CN(C)S(=O)(=O)c1cn(C)cn1 | 3.08% (inactive)
C[C@@H]1CCCCO[C@H](CN(C)Cc2ccc(Cl)c(Cl)c2)[C@@H](C)CN([C@H](C)CO)C(=O)c2cc(NS(=O)(=O)c3cn(C)cn3)ccc2O1 | -46.4% (inactive)
O=C(OC1=CC(=O)c2cccc3cccc1c23)c1ccccc1 | -20.2% (inactive)
Cc1ccc(S(=O)(=O)Nc2ccc3c(c2)C(=O)N([C@H](C)CO)C[C@H](C)[C@H](CN(C)S(=O)(=O)c2ccc(F)cc2)OCCCC[C@@H](C)O3)cc1 | -17.8% (inactive)
Cc1cc(=O)oc2cc(OCc3cccc(F)c3)ccc12 | -75.4% (inactive)
O=C(c1ccccc1)c1cnn(-c2ccc(Cl)cc2)n1 | 79.3% (active)
COc1ccc(S(=O)(=O)Nc2cccc3c2O[C@H](CN(C)C(=O)Nc2cccc4ccccc24)[C@H](C)CN([C@@H](C)CO)C3=O)cc1 | 46.2% (inactive)
O=C(Nc1ccccc1)Nc1cc(C2CC2)nn1-c1ccccc1 | -37.7% (inactive)
CCCC(=O)Nc1ncnc2c1ncn2C1O[C@@H]2COP(=O)(O)O[C@H]2[C@H]1OC(=O)CCC (some centres undefined) | -62.8% (inactive)
C[C@H](CO)N1C[C@H](C)[C@@H](CN(C)C(=O)Nc2ccc3c(c2)OCO3)Oc2c(cccc2N(C)C)C1=O | -27% (inactive)

SMILES | inhibition
CC(C)NC(=O)N(C)C[C@H]1Oc2c(NS(=O)(=O)c3cccs3)cccc2C(=O)N([C@H](C)CO)C[C@H]1C | -35.4% (inactive)
C[C@H]1CN([C@@H](C)CO)C(=O)Cc2cc(NS(=O)(=O)c3cccs3)ccc2O[C@H]1CN(C)Cc1ccncc1 | -17.7% (inactive)
C[C@@H]1CN([C@H](C)CO)C(=O)c2cccc(NS(=O)(=O)c3cn(C)cn3)c2O[C@H]1CN(C)Cc1ccc(C(=O)O)cc1 | 24.8% (inactive)
COc1ccc(S(=O)(=O)Nc2cccc3c2O[C@H](CN(C)C(=O)NC(C)C)[C@H](C)CN([C@H](C)CO)C3=O)cc1 | 4.9% (inactive)
Cc1ccc(OCc2n[nH]c(=S)n2C2CCCCC2)c2c1CCC2 | 9.84% (inactive)
COc1cc([C@H]2OC[C@H]3[C@@H]2CO[C@@H]3c2cc(OC)c(O[C@@H]3O[C@H](CO)[C@@H](O)[C@H](O)[C@H]3O)c(OC)c2)cc(OC)c1O | 2.06% (inactive)
Cc1ccc(NC(=O)c2cccc(N(C)C)c2)cc1NC(=O)c1ccc(O)cc1 | 83.8% (active)
C[C@@H]1CN([C@H](C)CO)C(=O)Cc2cc(NC(=O)CCCN(C)C)ccc2O[C@H]1CN(C)CC1CCCCC1 | 18.8% (inactive)
CC(C)NC(=O)N(C)C[C@@H]1Oc2ccc(NS(=O)(=O)c3cn(C)cn3)cc2C(=O)N([C@@H](C)CO)C[C@@H]1C | 8% (inactive)
C[C@H](CO)N1C[C@H](C)[C@H](CN(C)S(=O)(=O)c2cccs2)Oc2ccc(NC(=O)Nc3ccccc3)cc2C1=O | -3.56% (inactive)
Cc1noc(C)c1S(=O)(=O)Nc1ccc2c(c1)CC(=O)N([C@H](C)CO)C[C@@H](C)[C@@H](CN(C)Cc1ccncc1)O2 | 48% (inactive)
C[C@H](CO)N1C[C@H](C)[C@@H](CN(C)Cc2ccc(C(F)(F)F)cc2)Oc2c(NC(=O)NC3CCCCC3)cccc2C1=O | 23.9% (inactive)
CCCN(C)C[C@@H]1OCCCC[C@@H](C)Oc2ccc(NS(=O)(=O)c3c(C)noc3C)cc2C(=O)N([C@H](C)CO)C[C@@H]1C | 35.2% (inactive)
COc1ccc(NC(=O)Nc2cccc3c2O[C@H](CN(C)C(=O)Nc2cccc4ccccc24)[C@H](C)CN([C@H](C)CO)C3=O)cc1 | -19.9% (inactive)
C[C@@H]1CN([C@@H](C)CO)C(=O)c2cc(NC(=O)Nc3ccc(C(F)(F)F)cc3)ccc2O[C@@H]1CN(C)Cc1ccncc1 | 10.7% (inactive)
CCC(=O)O[C@]1(C(=O)CCl)[C@@H](C)CC2C3CCC4=CC(=O)C=C[C@]4(C)[C@@]3(F)[C@@H](O)C[C@@]21C (some centres undefined) | 79.4% (active)
COc1ccc(NC(=O)Nc2ccc3c(c2)CC(=O)N([C@@H](C)CO)C[C@@H](C)[C@@H](CN(C)Cc2ccc(Cl)c(Cl)c2)O3)cc1 | 38.8% (inactive)
CC(=O)Nc1ccc(Nc2c3c4c(cccc4[nH]c2=O)C(=O)c2ccccc2-3)cc1 | 88.2% (active)
Cc1ccc(NC(=O)CC(=O)Nc2ccc(C)cc2)cc1 | -21.5% (inactive)
C[C@@H]1CN([C@H](C)CO)C(=O)Cc2cc(NC(=O)Cn3cnnn3)ccc2O[C@H]1CN(C)CC1CCCCC1 | -28.8% (inactive)
Cc1ccc(S(=O)(=O)N(C)C[C@@H]2Oc3c(NC(=O)Nc4c(C)noc4C)cccc3C(=O)N([C@@H](C)CO)C[C@@H]2C)cc1 | -32.7% (inactive)
COc1ccc(S(=O)(=O)N(C)C[C@@H]2Oc3ccc(NC(=O)CCN4CCOCC4)cc3CC(=O)N([C@@H](C)CO)C[C@@H]2C)cc1 | 12.6% (inactive)

SMILES | inhibition
C[C@@H]1CN([C@H](C)CO)C(=O)c2cc(NC(=O)CCN3CCOCC3)ccc2O[C@H]1CN(C)Cc1ccc(Oc2ccccc2)cc1 | -15% (inactive)
C[C@@H]1CN([C@@H](C)CO)C(=O)c2cc(NC(=O)c3ccncc3)ccc2O[C@H]1CN(C)Cc1ccc(C(=O)O)cc1 | 13.9% (inactive)
CS(=O)(=O)c1sc(C(=O)NC(=S)Nc2ccc(OC(F)(F)F)cc2)c2c1C=CCC2 | 42.2% (inactive)
Cc1noc(C)c1NC(=O)Nc1ccc2c(c1)C(=O)N([C@H](C)CO)C[C@@H](C)[C@@H](CN(C)C(=O)NC(C)C)O2 | -44% (inactive)
C[C@H](CO)N1C[C@H](C)[C@@H](CN(C)Cc2ccccc2)Oc2ccc(NC(=O)CCCN(C)C)cc2C1=O | -0.759% (inactive)
C[C@H]1CN([C@@H](C)CO)C(=O)Cc2cc(NC(=O)Cc3ccccc3)ccc2O[C@@H]1CN(C)S(=O)(=O)c1ccc(Cl)cc1 | 22.7% (inactive)
C1=C(c2cccs2)CC(c2cccs2)=NN=C1c1cccs1 | -1.01% (inactive)
O=C1c2ccccc2C(=O)N1CC1OCc2ccccc2CO1 | -41.8% (inactive)
O=C1C2CC3CC1CC(C(=O)O)(C3)C2 | -15.4% (inactive)
Oc1ccc(CN2CCCC2)c2cccnc12 | 85% (active)
C[C@@H]1CN([C@@H](C)CO)C(=O)Cc2cc(NC(=O)Nc3ccc4c(c3)OCO4)ccc2O[C@@H]1CN(C)S(=O)(=O)c1ccc(Cl)cc1 | 38.3% (inactive)
COc1ccc(CN(C)C[C@H]2Oc3ccc(NS(=O)(=O)c4ccc(C)cc4)cc3C(=O)N([C@@H](C)CO)C[C@H]2C)cc1 | 29.4% (inactive)
C[C@@H]1CN([C@H](C)CO)C(=O)c2cccc(NS(=O)(=O)c3ccc(Cl)cc3)c2O[C@@H]1CN(C)Cc1ccc(Oc2ccccc2)cc1 | 23.8% (inactive)
CC(C)(C)c1ccc(-c2[nH]nc(NC(=O)c3ccccc3Cl)c2Br)cc1 | 25.9% (inactive)
C[C@@H]1CCCCO[C@@H](CN(C)C(=O)Nc2cccc3ccccc23)[C@@H](C)CN([C@H](C)CO)C(=O)c2cc(NS(C)(=O)=O)ccc2O1 | 33.2% (inactive)
COc1ccc(NC(=O)N(C)C[C@H]2Oc3c(NC(=O)NC(C)C)cccc3C(=O)N([C@@H](C)CO)C[C@H]2C)cc1 | -18.8% (inactive)
C[C@H]1CN([C@@H](C)CO)C(=O)c2cccc(NC(=O)C3CC3)c2O[C@@H]1CN(C)S(=O)(=O)c1ccc(F)cc1 | -1.67% (inactive)
Cc1ccc(S(=O)(=O)N(C)C[C@@H]2Oc3c(NC(=O)Nc4ccccc4)cccc3C(=O)N([C@H](C)CO)C[C@H]2C)cc1 | -14.6% (inactive)
C[C@H](CO)N1C[C@H](C)[C@@H](CN(C)Cc2ccc(Cl)c(Cl)c2)Oc2c(NC(=O)Nc3ccccc3)cccc2C1=O | -0.821% (inactive)
CC(C)NC(=O)N(C)C[C@@H]1Oc2c(NC(=O)c3cnccn3)cccc2C(=O)N([C@@H](C)CO)C[C@@H]1C | 2.03% (inactive)
